Screening results (PubChem BioAssay)
Hits are enriched below; roughly 21% of the tested compounds scored in any of these assays.
Pf growth 48h: inhibits P. falciparum growth in the first generation, 48 h | Potency, µM (top dose mostly 28.7 µM), for the others: at the top dose activity change, negative = inhibition, usual class: inhibitors | P. falciparum luciferase growth in erythrocytes, 48 h | hit rate 5.9% among 310,000; further: potency means the concentration at half of the fitted maximal effect; on the % scale 0 is the no-effect control and ±100 the full control effect
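In quantitative HTS format, infected erythrocytes bearing luciferase-reporter parasites were treated for a single generation at 37 C. Luminescence after adding detection reagent served as the growth measure.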
NS1 function inh: inhibitors of influenza NS1 protein function | Potency, µM (top dose mostly 46.1 µM), for the others: top-dose activity, positive = more growth | hit rate 0.4% among 270,000; calls by dose curve; further: potency means the concentration at half of the fitted maximal effect; actives are rising curves; nearly all actives have a fitted effect of over 50% in size
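OD600 was taken as the measure of yeast growth restored by compound in an NS1-expressing S. cerevisiae strain. Cells had been washed out of glucose medium and diluted 1:100 into galactose -URA medium, pH 6.0.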
Shiga toxin inh: inhibitors of Shiga toxin in Vero cells; inhibition, % at 38.7 µM; hit rate 9.2% among 290,000; AID 2315; Vero cells, Shiga toxin protein synthesis inhibition reporter; in the data active means inhibition mostly above about 28%, no sharp cut-off; inactive means mostly below about 43%; further: 0% is about no effect
Pf growth 96h: P. falciparum growth inhibition at 96 hour, primary screen for plastid delayed-death inhibitors | P. falciparum luciferase reporter growth, 96 h | Potency, µM (top dose mostly 28.7 µM), for the others: at the top dose activity change, negative = inhibition, most hits filed as inhibitors | hit rate 6.9% among 320,000 | AID 504834; further: potency means the concentration at half of the fitted maximal effect; on the % scale 0 is the no-effect control and ±100 the full control effect
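Cell-based qHTS: luciferase-tagged P. falciparum in erythrocytes (2% hematocrit, 0.05% parasitemia final) incubated with compounds for 96 hours, 37 C, 5% CO2; luciferase detection reagent then added and luminescence measured.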
Cycloheximide cs: counter-screen hit for Shiga toxin inhibitors, cycloheximide. max response, %. cell reporter, cycloheximide protein synthesis inhibition counterscreen. AID 2314. hit rate 12% among 300,000; in the data active means max response mostly above about 13%, no sharp cut-off; inactive means mostly below about 14%; further: read at 38.3 µM for the half of the compounds with a filed dose; 0% is about no effect
Numbers without * were called inactive; i = inactive; u = inconclusive; x = no result shown; [ ] = remark or other dose. Unless noted, the call rests on the fitted dose curve; in most records, active means well fitted inhibition curve with a large enough effect; inconclusive means small, poorly fitted or top-dose-only effect, or another doubt; inactive means no such curve, though single readings can be large or run the other way.

SMILES | Pf growth 48h | NS1 function inh | Shiga toxin inh | Pf growth 96h | Cycloheximide cs
CC(=O)N(C)c1ccc(NC(=O)Nc2ccc(C)c(C)c2)cc1 | -14.3% | -12.4% | 30.7 | u | 12.1*
O=C(Nc1cccc2ccccc12)NC1Cc2ccccc2C1 | 32.5% | 0.9% | 22.7 | u | 4.0
CC(C)CC1OC(=O)C2=CCCCC21 (configuration not stated) | x | x | -9.3 | x | 7.6
CC(=O)/C(=N/Nc1ccccc1[N+](=O)[O-])N1CCCc2ccccc21 | u | 0.8% | 20.6 | u | 9.3
CCOC(=O)C1(CCCc2ccccc2)CCN(Cc2nccn2CC)CC1 | 10.4µM* | -7.8% | 5.5 | u | -0.6
CCCN1C(=O)/C(=C/c2ccc(N3CCOCC3)cc2)NC1=S | -25.3% | x | 31.9 | u | 12.3
Cc1ccc(C)c(NC(=S)N(CCc2nc3cc(C)c(C)cc3[nH]2)Cc2cccnc2)c1 | u | 8.2% | 10.5 | -9.5% | -1.3
O=C(O)c1ccc(Oc2ccc(C(F)(F)F)cn2)cc1 | -4.1% | x | 15.6 | 16.1% | 15.1*
O=c1oc2cc(O)ccc2cc1-c1nc2c(s1)CCc1ccccc1-2 | -8.3% | 18.5% | -6.8 | 9.28µM* | 2.0
Cc1nnc(NC(=O)c2cc(-c3ccncc3)nc3c(C)cccc23)s1 | u | -86.3% | 32.2* | -8.3% | 36.0*
CN1CCN(Cc2ccc(OCc3ccccc3)cc2)CC1 | 123.4% | -3.9% | 94.3* | u | 26.8*
COc1cc(/C=N/O)ccc1OCc1ccccc1Cl | i | -0.9% | 85.7* | -12.5% | 47.6*
COc1cccc(CN2CCN(C(=O)c3cc(-c4cccnc4)nc4ccc(C)cc34)CC2)c1 | 9.28µM* | -13.7% | -18.1 | u | -1.7
CC1CCN(S(=O)(=O)c2ccc3c(c2)N(CC(=O)NCc2cccnc2)C(=O)CS3)CC1 | -19.1% | -7.1% | 16.0 | 102.1% | -1.2
COc1ccc(OCC(=O)N2CCN(C(=O)c3ccccc3)CC2)cc1 | 2.7% | -1.7% | 17.7 | x | 0.8
CC(=O)c1cccc(NC(=O)CN(C)Cc2ccc(OC(F)F)cc2)c1 | u | -0.4% | 11.4 | -2.8% | 13.1
CCCCOc1ccc(C(=O)NNC(=S)NC(=O)CC)cc1 | 6.57µM* | -57.8% | 29.1 | u | 2.0
CCOc1nc(C)ccc1-c1noc(CC)n1 | 27.4% | -13.5% | -1.6 | 34.1% | -2.8
Cc1noc(C)c1C(=O)Nc1ccccc1C(=O)NCCc1ccccc1 | -1.3% | -3.9% | -6.4 | -11.3% | -3.8
CCOC(=O)N1CCN(S(=O)(=O)N2CCCC(C(=O)NCc3ccccc3OC)C2)CC1 (configuration not stated) | -19.5% | -3.5% | 9.8 | u | -2.0
CC(C)(C)CC(C)(C)NCC(O)COc1c(F)cc(Br)cc1F (configuration not stated) | x | -7.6% | -9.5 | 0.586µM* | -4.7
Cc1ccc(S(=O)(=O)N2CCCCC2)cc1NC(=O)c1cnccn1 | -11.4% | x | x | -6.3% | x
O=Cc1ccccc1OCCOc1ccccc1C=O | -5.0% | -30.4% | 52.2* | 21.6% | 34.4*
CSc1nc2ccc(NC(=O)C3CCCO3)cc2s1 (configuration not stated) | 109.9% | -7.7% | 111.8* | u | 40.1*
COc1cc(C2c3cc4c(cc3C(OC3OC5COC(c6cccs6)OC5C(O)C3O)C3COC(=O)C23)OCO4)cc(OC)c1O (configuration not stated) | u | -5.3% | -7.0 | u | -0.9
SMILES | Pf growth 48h | NS1 function inh | Shiga toxin inh | Pf growth 96h | Cycloheximide cs
CC(=O)Nc1ccc(S(=O)(=O)NC2CCCCCC2)cc1 | 1.5% | 3.6% | -5.2 | -9.8% | -1.6
COc1cccc(NC(=O)CN(C)C(=O)c2cn(-c3ccccc3)nc2-c2cccs2)c1 | u | x | x | -25.6% | x
O=C(NCCS(=O)(=O)NCc1ccccc1Cl)c1ccccc1 | 46.7% | x | x | 70.0% | x
COc1ccc(/C=C/C(=O)OCC(=O)Nc2ccc(Cl)c(S(=O)(=O)N(C)C)c2)cc1OC | 3.0% | 24.8% | -3.1 | u | -4.1
CCN(C(=O)c1ccc2c(Cl)c3c(nc2c1)CCC3)c1ccc(C)c(C)c1 | u | u | -12.5 | 10.4µM* | -2.9
COC(=O)c1ccc(N2CCN(c3ccccc3)CC2)c(N)c1 | 35.4% | 1.4% | 35.9 | 62.9% | 16.4*
CCCOC(=O)c1sc2nc3c(cc2c1N)C(=O)CCC3 | 108.1% | -7.0% | 41.7 | x | 11.5
COc1ccc(-c2cc(C(=O)Nc3ccc(Cl)cc3Cl)c3ccccc3n2)cc1OC | u | -2.9% | -6.5 | 1.3% | -1.0
CN(C(=O)c1ccc(NC(=O)c2ccco2)cc1)c1ccccc1 | 27.0% | -1.7% | 76.9* | -21.9% | 34.8*
CCCc1c(C)nc(N2CCN(c3ccccc3OC)CC2)[nH]c1=O | 3.2% | -0.5% | -12.6 | -6.4% | -2.5
CN(C(=O)COc1ccccc1C(=O)NCCOc1ccccc1)c1ccccc1 | u | -21.7% | -9.7 | u | -3.0
CCCCSc1nc2c(c(C(F)(F)F)c1C#N)CCC2 | x | -9.1% | -3.0 | u | -1.8
COc1ccc(/C=N/n2c(C)nc3c([nH]c4ccccc43)c2=O)cc1CN1CCCC(C)(C)C1 | 11.7µM* | -2.5% | 20.9 | 5.22µM* | -0.6
CC(=O)Cc1nsc(NC(=O)c2ccco2)n1 | 4.4% | -2.2% | 2.1 | x | -1.0
COc1ccc(CNc2ccc3c(c2)nc(C)n3C)cc1OC | 55.0% | -7.9% | 58.1* | 7.4% | 43.7*
O=C(N/N=C/c1c(O)n(CCc2ccccc2)c(=O)[nH]c1=O)c1ccccc1O | 1.3% | -7.4% | 28.7 | -10.7% | 23.7*
Cc1cccc(C(=O)N2CCCC(CCC(=O)N3CCN(c4ccccn4)CC3)C2)c1C (configuration not stated) | u | -19.2% | 2.3 | 5.9% | -0.5
CCCOC(=O)c1ccc(Oc2cn[nH]c2-c2ccc(OC)cc2O)cc1 | 10.4µM* | -83.8% | -4.3 | u | -4.4
Cc1c(S(=O)(=O)Nc2ccc3c(c2)OCCO3)c(=O)n(C)c(=O)n1C | x | 0.5% | -19.0 | 0.0% | 3.1
COc1ccc(OCc2nnc(SCC(=O)N3CCCC3)o2)cc1 | 5.0% | 6.1% | -10.4 | u | 7.4
COc1ccc(C2=NN(C)C(=NCc3ccccc3)SC2)cc1 | 51.3% | -83.7% | 38.2* | 85.7% | 13.7
CC(C)COc1ccc(CSCCNC(=S)Nc2ccccc2)cc1 | u | -13.3% | -5.5 | u | 15.3
COc1ccc(NC(=O)CCOc2ccc(C)cc2)cc1S(=O)(=O)N1CCCCC1 | u | x | x | -23.2% | x
O=c1nc(N2CCCC2)nc(Nc2ccccc2)[nH]1 | -0.2% | -6.1% | 7.3 | 14.7µM* | -2.6
O=C(NC1CC1)c1sc2cc([N+](=O)[O-])ccc2c1Cl | 46.3% | 12.0% | 18.0 | 140.0% | 26.9*
CC(Sc1nnc2c(n1)[nH]c1ccccc12)C(=O)NC1CCCCC1 (configuration not stated) | 9.28µM* | 0.4% | 1.8 | -11.8% | -2.7
Brc1ccccc1-c1nnc(COc2cccc3cccnc23)o1 | -15.7% | -83.3% | 34.3 | x | 14.2
